{
  "source": "paper PMC4081100",
  "about": "“A DNA-binding-site landscape and regulatory network analysis for NAC transcription factors in Arabidopsis thaliana”",
  "data": [
    {"molecular_target": "T1, GST-ANAC092(1-176) (Arabidopsis thaliana, UniProt Q9FKA0 1-176)", "T1 sequence": "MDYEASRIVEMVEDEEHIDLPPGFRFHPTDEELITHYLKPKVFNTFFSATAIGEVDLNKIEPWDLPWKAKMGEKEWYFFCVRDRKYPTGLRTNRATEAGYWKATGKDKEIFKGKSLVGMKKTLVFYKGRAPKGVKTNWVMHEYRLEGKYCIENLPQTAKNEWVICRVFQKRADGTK", "assay": "universal protein binding microarray (PBM); high values mean tight binding", "details": "protein: recombinant; tags: GST; chain copies: 2; dsDNA, one strand shown", "procedure,_shortened": "(§1)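 Binding is expressed as the normalised enrichment score (E-score). Proteins carrying a GST tag, whether NAC-domain, full-length or DNA-binding-domain forms, were induced in cells, and zinc acetate was added for zinc-finger proteins. After purification on glutathione–Sepharose 4B and quantification by A280 or anti-GST western blot, each was applied in duplicate at 200 to 500 nM final to custom all-10-mer Agilent 4 × 180K arrays made double-stranded by primer extension. Gapped and ungapped 8-mers were scored.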", "units": {"binding signal": "E-score"}, "values": [
      {"sequence": "AGCTTGAC", "binding signal": 0.0728},
      {"sequence": "AGTCTTTG", "binding signal": 0.0553},
      {"sequence": "AGAGGTAA", "binding signal": 0.145},
      {"sequence": "AGGGTAAT", "binding signal": 0.113},
      {"sequence": "AGGGAAAT", "binding signal": 0.137},
      {"sequence": "AGGAAACT", "binding signal": 0.174},
      {"sequence": "GACCGGAA", "binding signal": 0.0538}
    ]},
    {"molecular_target": "GST-NTL6(1-168) (Arabidopsis thaliana, UniProt Q9SCK6 1-168)", "sequence (Q9SCK6 1-168)": "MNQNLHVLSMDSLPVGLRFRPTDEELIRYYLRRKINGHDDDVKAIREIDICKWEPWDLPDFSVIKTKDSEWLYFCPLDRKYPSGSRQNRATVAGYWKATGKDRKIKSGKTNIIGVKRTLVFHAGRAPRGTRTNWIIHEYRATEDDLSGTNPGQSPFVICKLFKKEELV", "assay": "universal protein binding microarray (PBM); high values mean tight binding", "details": "protein: recombinant; tags: GST; chain copies: 2; dsDNA, one strand shown", "procedure,_shortened": "as §1", "units": {"binding signal": "E-score"}, "values": [
      {"sequence": "ATTCCCTC", "binding signal": 0.115},
      {"sequence": "AGTCTTTG", "binding signal": 0.0583},
      {"sequence": "AGAGGTAA", "binding signal": 0.237},
      {"sequence": "AGGGTAAT", "binding signal": 0.143},
      {"sequence": "GAAGTCAA", "binding signal": 0.104},
      {"sequence": "ATAAGTCA", "binding signal": 0.161},
      {"sequence": "ATTGACTG", "binding signal": 0.071},
      {"sequence": "AGGGAAAT", "binding signal": 0.0669},
      {"sequence": "AGGAAACT", "binding signal": 0.227},
      {"sequence": "GTCAATAA", "binding signal": 0.109}
    ]},
    {"molecular_target": "T2, GST-ANAC019 NAC domain (Arabidopsis thaliana, UniProt Q9C932 14-162)", "T2 sequence": "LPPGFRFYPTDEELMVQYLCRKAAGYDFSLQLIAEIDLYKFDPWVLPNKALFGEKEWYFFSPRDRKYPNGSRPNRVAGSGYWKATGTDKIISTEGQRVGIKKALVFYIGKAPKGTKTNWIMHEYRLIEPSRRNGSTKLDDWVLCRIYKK", "assay": "universal protein binding microarray (PBM); high values mean tight binding", "details": "protein: recombinant; tags: GST; chain copies: 2; dsDNA, one strand shown", "procedure,_shortened": "as §1", "units": {"binding signal": "E-score"}, "values": [
      {"sequence": "AGTCTGAC", "binding signal": 0.0699},
      {"sequence": "ATTCCCTC", "binding signal": 0.0664},
      {"sequence": "AAAAAGTC", "binding signal": 0.0791},
      {"sequence": "AGCTTGAC", "binding signal": 0.0936},
      {"sequence": "AGTCTTTG", "binding signal": 0.0679},
      {"sequence": "AGAGGTAA", "binding signal": 0.0713},
      {"sequence": "AGGGTAAT", "binding signal": 0.116},
      {"sequence": "TTAGTCAA", "binding signal": 0.12},
      {"sequence": "GAAGTCAA", "binding signal": 0.0675},
      {"sequence": "AGTCAACG", "binding signal": 0.0747},
      {"sequence": "AGGGAAAT", "binding signal": 0.0765},
      {"sequence": "AGAAAGTC", "binding signal": 0.0754},
      {"sequence": "GACCGGAA", "binding signal": 0.213}
    ]},
    {"molecular_target": "T3, GST-ANAC055(1-171) (Arabidopsis thaliana, UniProt Q9LDY8 1-171)", "T3 sequence": "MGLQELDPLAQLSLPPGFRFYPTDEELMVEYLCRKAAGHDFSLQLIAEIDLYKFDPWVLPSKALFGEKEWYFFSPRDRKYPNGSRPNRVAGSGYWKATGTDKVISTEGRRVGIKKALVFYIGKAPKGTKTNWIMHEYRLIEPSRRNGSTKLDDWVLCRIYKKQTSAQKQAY", "assay": "universal protein binding microarray (PBM); high values mean tight binding", "details": "protein: recombinant; tags: GST; chain copies: 2; dsDNA, one strand shown", "procedure,_shortened": "as §1", "units": {"binding signal": "E-score"}, "values": [
      {"sequence": "AGTCTGAC", "binding signal": 0.0555},
      {"sequence": "CATTTGAC", "binding signal": 0.0579},
      {"sequence": "AATTGACC", "binding signal": 0.0684},
      {"sequence": "AAAAAGTC", "binding signal": 0.209},
      {"sequence": "AGTCTTTG", "binding signal": 0.0944},
      {"sequence": "TAGTCAAA", "binding signal": 0.136},
      {"sequence": "AGAGGTAA", "binding signal": 0.0996},
      {"sequence": "AGGGTAAT", "binding signal": 0.17},
      {"sequence": "AATTTGAC", "binding signal": 0.0892},
      {"sequence": "TAGGTCAA", "binding signal": 0.077},
      {"sequence": "AGGAAACT", "binding signal": 0.0635},
      {"sequence": "AAGTTGAC", "binding signal": 0.0649},
      {"sequence": "AGAAAGTC", "binding signal": 0.0896},
      {"sequence": "ATTAGTCA", "binding signal": 0.0956},
      {"sequence": "TATGGTCA", "binding signal": 0.0561},
      {"sequence": "GACCGGAA", "binding signal": 0.0745},
      {"sequence": "GTCAATAA", "binding signal": 0.134}
    ]},
    {"molecular_target": "T4, GST-ATAF1 NAC domain (Arabidopsis thaliana, UniProt Q39013 7-158)", "T4 sequence": "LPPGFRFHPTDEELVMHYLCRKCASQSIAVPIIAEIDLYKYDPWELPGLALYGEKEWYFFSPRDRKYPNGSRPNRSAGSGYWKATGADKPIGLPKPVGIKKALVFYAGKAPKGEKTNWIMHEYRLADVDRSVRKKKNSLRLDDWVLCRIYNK", "assay": "universal protein binding microarray (PBM); high values mean tight binding", "details": "protein: recombinant; tags: GST; chain copies: 2; dsDNA, one strand shown", "procedure,_shortened": "as §1", "units": {"binding signal": "E-score"}, "values": [
      {"sequence": "AGTCAAAT", "binding signal": 0.213},
      {"sequence": "CATTTGAC", "binding signal": 0.0746},
      {"sequence": "AATTGACC", "binding signal": 0.176},
      {"sequence": "ATGTTGAC", "binding signal": 0.0521},
      {"sequence": "AAAAAGTC", "binding signal": 0.184},
      {"sequence": "AAGGTCAG", "binding signal": 0.0646},
      {"sequence": "TAGTCAAA", "binding signal": 0.272},
      {"sequence": "AGAGGTAA", "binding signal": 0.106},
      {"sequence": "AGGGTAAT", "binding signal": 0.114},
      {"sequence": "AATTTGAC", "binding signal": 0.237},
      {"sequence": "TTAGTCAA", "binding signal": 0.107},
      {"sequence": "ATTTTGAC", "binding signal": 0.15},
      {"sequence": "GAAGTCAA", "binding signal": 0.0967},
      {"sequence": "TAGGTCAA", "binding signal": 0.145},
      {"sequence": "ATTGACTG", "binding signal": 0.0846},
      {"sequence": "AGGGAAAT", "binding signal": 0.112},
      {"sequence": "AGGAAACT", "binding signal": 0.0874},
      {"sequence": "AAGTTGAC", "binding signal": 0.0834},
      {"sequence": "AGAAAGTC", "binding signal": 0.103},
      {"sequence": "ATTAGTCA", "binding signal": 0.109},
      {"sequence": "GTCAATAA", "binding signal": 0.135},
      {"sequence": "TAGTCAGA", "binding signal": 0.0564}
    ]},
    {"molecular_target": "T5, GST-ANAC092(1-285) full length (Arabidopsis thaliana, UniProt Q9FKA0 1-285)", "T5 sequence": "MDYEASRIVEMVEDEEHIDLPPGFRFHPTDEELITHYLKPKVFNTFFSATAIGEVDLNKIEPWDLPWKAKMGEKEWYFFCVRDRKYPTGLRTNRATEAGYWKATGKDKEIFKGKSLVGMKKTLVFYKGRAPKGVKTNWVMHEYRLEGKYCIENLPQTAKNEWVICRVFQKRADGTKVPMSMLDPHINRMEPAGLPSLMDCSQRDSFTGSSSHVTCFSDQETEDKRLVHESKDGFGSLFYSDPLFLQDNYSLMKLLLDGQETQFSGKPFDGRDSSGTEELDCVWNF", "assay": "universal protein binding microarray (PBM); high values mean tight binding", "details": "protein: recombinant; tags: GST; chain copies: 2; dsDNA, one strand shown", "procedure,_shortened": "as §1", "units": {"binding signal": "E-score"}, "values": [
      {"sequence": "AGCTTGAC", "binding signal": 0.065},
      {"sequence": "AGGGTAAT", "binding signal": 0.108},
      {"sequence": "TTAGTCAA", "binding signal": 0.0778},
      {"sequence": "ATTTTGAC", "binding signal": 0.0617},
      {"sequence": "ATAAGTCA", "binding signal": 0.101},
      {"sequence": "AGTCAACG", "binding signal": 0.0699},
      {"sequence": "AGGGAAAT", "binding signal": 0.106},
      {"sequence": "AGGAAACT", "binding signal": 0.186},
      {"sequence": "CATTGACG", "binding signal": 0.149}
    ]},
    {"molecular_target": "T6, GST-NAP(1-166) (Arabidopsis thaliana, UniProt O49255 1-166)", "T6 sequence": "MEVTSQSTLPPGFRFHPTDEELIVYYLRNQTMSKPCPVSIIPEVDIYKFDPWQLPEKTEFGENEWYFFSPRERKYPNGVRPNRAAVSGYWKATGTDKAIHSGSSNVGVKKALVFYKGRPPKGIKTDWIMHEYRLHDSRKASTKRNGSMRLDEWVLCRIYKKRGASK", "assay": "universal protein binding microarray (PBM); high values mean tight binding", "details": "protein: recombinant; tags: GST; chain copies: 2; dsDNA, one strand shown", "procedure,_shortened": "as §1", "units": {"binding signal": "E-score"}, "values": [
      {"sequence": "AGTCAAAT", "binding signal": 0.113},
      {"sequence": "AGTCTGAC", "binding signal": 0.0965},
      {"sequence": "AGCTTGAC", "binding signal": 0.0572},
      {"sequence": "AGAGGTAA", "binding signal": 0.0742},
      {"sequence": "GGTCATAC", "binding signal": 0.108},
      {"sequence": "AGTCAACG", "binding signal": 0.0565},
      {"sequence": "AGGAAACT", "binding signal": 0.0881},
      {"sequence": "GTCAATAA", "binding signal": 0.122}
    ]},
    {"molecular_target": "T7, GST-NST2(1-184) (Arabidopsis thaliana, UniProt Q9M274 1-184)", "T7 sequence": "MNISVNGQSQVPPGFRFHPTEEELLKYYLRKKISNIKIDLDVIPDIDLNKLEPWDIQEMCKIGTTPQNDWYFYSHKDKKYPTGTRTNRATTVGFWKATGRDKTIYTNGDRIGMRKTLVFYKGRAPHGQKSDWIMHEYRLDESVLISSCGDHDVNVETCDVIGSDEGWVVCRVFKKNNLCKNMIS", "assay": "universal protein binding microarray (PBM); transcription factors of Arabidopsis thaliana; high values mean tight binding", "details": "protein: recombinant; tags: GST; chain copies: 2; dsDNA, one strand shown", "procedure,_shortened": "as §1", "units": {"binding signal": "E-score"}, "values": [
      {"sequence": "CATTTGAC", "binding signal": 0.0611},
      {"sequence": "AATTGACC", "binding signal": 0.0795}
    ]}
  ]
}
